Experimental data from PubChem BioAssay (EPA / NIEHS).
Records with an inconclusive call do not appear. Active and inactive are the calls of the source. The calls were made as follows: active = hit-call score of the fitted dose curve at least 0.9, where 1 is the maximum; inconclusive = response in the unintended direction; inactive = score below 0.9.

What follows are compounds tested against Estrogen receptor beta (Homo sapiens) (UniProt Q92731) (assay: OT_ER_ERbERb_0480: Odyssey Thera (OT) 8-hour HEK293T Protein-Complementation Assay for Estrogen Receptor-beta/-beta Homodimer (AID 2283357)).
Procedure: OT_ER_ERbERb_0480 is a cell-based assay that uses HEK293T, a human kidney cell line, with measurements taken at 8 hours after chemical dosing in a 384-well plate.OT_ER_ERbERb_0480 is one of one assay component(s) measured or calculated from the OT_ER_ERbERb_0480 assay. It is designed to make measurements of protein fragment complementation, a form of binding reporter, as detected with fluorescence intensity signals by Protein-fragment Complementation technology.Data from the assay component OT_ER_ERbERb_0480 was analyzed into 1 assay endpoint. This assay endpoint, OT_ER_ERbERb_0480, was analyzed in the positive analysis fitting direction relative to DMSO as the negative control and baseline of activity. Using a type of binding reporter, measures of receptor for gain-of-signal activity can be used to understand the binding at the pathway-level as they relate to the gene ESR2. Furthermore, this assay endpoint can be referred to as a primary readout, because the performed assay has only produced 1 assay endpoint. To generalize the intended target to other relatable targets, this assay endpoint is annotated to the nuclear receptor intended target family, where the subfamily is steroidal.
Protein-fragment complementation assay, or PCA, is a method for the identification and quantification of protein-protein interactions. In the PCA, the proteins of interest ("bait" and "prey") are each covalently linked to fragments of a third protein (e.g. DHFR, which acts as a "reporter"). Interaction between the bait and the prey proteins brings the fragments of the reporter protein in close proximity to allow them to form a functional reporter protein whose activity can be measured. The OT ER beta / ER beta assay is a homodimer PCA of the ligand binding domain (LBD; amino acids 310-547) of human ER beta stably expressed in HEK293T cells. […] Cells are fixed in 4 percent formaldehyde and stained with Draq5 (BioStatus) to identify cells prior to signal detection. Fluorescent signal in the basal state of the assay is very low and is primarily punctuate and cytoplasmic. Modulation of this assay is quantified as an increase in mean fluorescence intensity in the nucleus (for agonists) or in the nucleus and cytoplasm (antagonists) relative to vehicle controls, and can be quantified on a high content imaging device or a laser scanning cytometer. The latter instrument is favored for this assay because of the rapid mode of data acquisition, the ability to acquire data from the entire cell population in a well (as opposed to a fraction of the well on the high content devices) and the larger dynamic range typically achieved with this instrument. To assess sensitivity of the ER beta/ER beta LBD assay to ligand, cells were treated with the ER agonist 17- beta-estradiol (E2) in 10-point concentration- response format for 8 hours and monitored response on a laser scanning plate cytometer (Acumen eX3; TTP Lab Tech).

Chain of Estrogen receptor beta (Homo sapiens) (Q92731 whole entry, looked up, the tested form may be a part): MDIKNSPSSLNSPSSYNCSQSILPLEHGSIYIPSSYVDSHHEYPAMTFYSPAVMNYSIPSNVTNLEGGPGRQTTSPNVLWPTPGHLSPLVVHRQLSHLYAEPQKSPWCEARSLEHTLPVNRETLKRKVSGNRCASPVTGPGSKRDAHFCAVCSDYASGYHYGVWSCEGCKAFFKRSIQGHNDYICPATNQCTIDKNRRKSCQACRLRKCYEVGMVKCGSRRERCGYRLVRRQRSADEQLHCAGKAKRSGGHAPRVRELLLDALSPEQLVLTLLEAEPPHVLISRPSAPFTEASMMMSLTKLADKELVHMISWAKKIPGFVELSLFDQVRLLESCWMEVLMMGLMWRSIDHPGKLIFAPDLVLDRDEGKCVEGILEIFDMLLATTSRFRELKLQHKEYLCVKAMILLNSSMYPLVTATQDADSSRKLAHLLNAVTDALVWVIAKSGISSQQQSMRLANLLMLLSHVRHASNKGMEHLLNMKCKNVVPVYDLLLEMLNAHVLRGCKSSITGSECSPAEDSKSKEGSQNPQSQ

Compound | AC50 | outcome
Oc1cc(Cl)c(Cl)cc1Cl | 43.8 µM (active) | 
N#Cc1cccnc1 |  | inactive
CCOP(=S)(OCC)O/N=C(\C#N)c1ccccc1 | 26.9 µM (active) | 
Nc1ccc(N)cc1 |  | inactive
COC(=O)Nc1cccc(OC(=O)Nc2cccc(C)c2)c1 |  | inactive
Cc1cc(Cl)ccc1O | 66.5 µM (active) | 
CNC(=O)O/N=C/C(C)(C)S(C)(=O)=O |  | inactive
Cc1cc(Cl)ccc1OC(C)C(=O)O (configuration not stated) |  | inactive
CC(C)=CC1C(C(=O)OCc2cccc(Oc3ccccc3)c2)C1(C)C (configuration not stated) |  | inactive
CCOCn1c(-c2ccc(Cl)cc2)c(C#N)c(Br)c1C(F)(F)F | 17.3 µM (active) | 
N#CCC#N |  | inactive
CCCSP(=S)(OCC)Oc1ccc(SC)cc1 (configuration not stated) |  | inactive
CCOc1ccc(N)cc1 |  | inactive
COCCl |  | inactive
CC(C)N(C(=O)CCl)c1ccccc1 |  | inactive
CN(N=O)C(N)=O |  | inactive
CC1(C)[C@H](C(=O)O[C@H](C#N)c2cccc(Oc3ccccc3)c2)[C@@H]1/C=C(\Cl)C(F)(F)F |  | inactive
CC(O)(CS(=O)(=O)c1ccc(F)cc1)C(=O)Nc1ccc(C#N)c(C(F)(F)F)c1 (configuration not stated) |  | inactive
CC(=Cc1ccccc1)[N+](=O)[O-] |  | inactive

Compound | AC50 | outcome
O=CCCl |  | inactive
CCC[CH2][Sn]([Cl])([Cl])[CH2]CCC |  | inactive
O=C(N[C@H]1CN2CCC1CC2)c1ccc2c(c1)OCCO2 |  | inactive
C=CC(Cl)CCl (configuration not stated) |  | inactive
CCC[CH2][Sn]([CH2]CCC)([CH2]CCC)[CH2]CCC |  | inactive
O=C(CBr)c1ccc(O)cc1 |  | inactive
CCCCCCCCCCCCN(C)C | 76.5 µM (active) | 
Oc1c(Cl)cc(Cl)cc1Cl |  | inactive
Cc1cc(Cl)ccc1OCCCC(=O)O |  | inactive
O=[N+]([O-])c1ccccc1O |  | inactive
COc1nn(C(=O)NS(=O)(=O)c2ccccc2OC(F)(F)F)c(=O)n1C |  | inactive
Clc1cccc(Cl)c1 |  | inactive
Nc1ncn[nH]1 |  | inactive
Oc1c(Br)cc(Br)cc1Br |  | inactive
Cc1cc(C)cc(C)c1 |  | inactive
O=S1(=O)OC(c2cc(Br)c(O)c(Br)c2)(c2cc(Br)c(O)c(Br)c2)c2ccccc21 | 46.5 µM (active) | 
O=C(NC(=O)c1c(F)cccc1F)Nc1cc(Cl)c(OC(F)(F)C(F)C(F)(F)F)cc1Cl (configuration not stated) |  | inactive
CC(C)(C)c1ccccc1O | 50 µM (active) | 
